# Laboratory results: publication PMC7862700, “An all-to-all approach to the identification of sequence-specific readers for epigenetic DNA modifications on cytosine”
# Legend:
# Assay in all cases: DAPPL (digital affinity profiling via proximity ligation, sequencing); 10 mM Tris-HCl pH 7.5, 50 mM NaCl, 1 mM DTT, 4% glycerol, room temperature, 30 min; GST-TFs on glutathione beads, 16-mer random dsDNA library, 0.1% formaldehyde crosslink after washing; high values mean tight binding
# Conditions in all cases: protein: recombinant; tags: N-terminal GST; dsDNA, one strand shown
# FLI1 = target: T1, FLI1 (Homo sapiens, UniProt Q01543 1-452)
# T1 sequence: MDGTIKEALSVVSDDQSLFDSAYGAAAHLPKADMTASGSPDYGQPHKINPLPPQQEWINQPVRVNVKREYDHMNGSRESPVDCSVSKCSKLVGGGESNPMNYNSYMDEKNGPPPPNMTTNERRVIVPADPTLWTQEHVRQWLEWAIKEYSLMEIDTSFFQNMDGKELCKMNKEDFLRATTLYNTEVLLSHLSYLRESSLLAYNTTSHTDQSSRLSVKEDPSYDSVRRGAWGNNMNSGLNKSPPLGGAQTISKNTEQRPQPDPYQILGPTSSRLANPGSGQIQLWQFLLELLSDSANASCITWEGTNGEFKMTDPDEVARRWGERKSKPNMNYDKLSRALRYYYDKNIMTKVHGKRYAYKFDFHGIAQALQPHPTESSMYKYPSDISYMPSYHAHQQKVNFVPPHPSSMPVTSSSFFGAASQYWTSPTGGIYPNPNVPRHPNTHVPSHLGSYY
# Summary of the method: (§1)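 The binding signal reported is, for every hexamer, its read frequency for a factor over its read frequency for the tag-only sample. Reads came from pools of yeast-expressed, GST-fused human transcription factors on glutathione beads, barcoded with DNA and mixed with that sample, which were incubated with 200 nmole of a random double-stranded 16-mer DNA library in Tris/NaCl/DTT/glycerol buffer at room temperature for 30 min. After washing, the pools were crosslinked with 0.1% formaldehyde, proximity-ligated with BsaI/T4 ligase for 1 h at 37 °C, PCR-amplified and sequenced on an Illumina NextSeq500.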
# ELK1 = target: T2, ELK1 (Homo sapiens, UniProt P19419 1-428)
# T2 sequence: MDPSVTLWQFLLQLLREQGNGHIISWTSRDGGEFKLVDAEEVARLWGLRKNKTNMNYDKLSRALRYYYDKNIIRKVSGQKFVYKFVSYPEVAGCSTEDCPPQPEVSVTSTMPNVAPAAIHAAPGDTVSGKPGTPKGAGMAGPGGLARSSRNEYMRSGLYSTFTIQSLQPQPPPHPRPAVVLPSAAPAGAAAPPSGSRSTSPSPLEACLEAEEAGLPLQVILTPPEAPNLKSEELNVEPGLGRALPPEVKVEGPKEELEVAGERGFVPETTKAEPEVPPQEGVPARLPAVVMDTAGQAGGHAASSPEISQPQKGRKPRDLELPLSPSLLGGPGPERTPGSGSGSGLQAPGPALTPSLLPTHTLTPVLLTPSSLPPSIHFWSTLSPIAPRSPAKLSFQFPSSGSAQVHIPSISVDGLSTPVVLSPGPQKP
# Summary of the method: as §1
# GABPA = target: T3, GABPA (Homo sapiens, UniProt Q06546 1-454)
# T3 sequence: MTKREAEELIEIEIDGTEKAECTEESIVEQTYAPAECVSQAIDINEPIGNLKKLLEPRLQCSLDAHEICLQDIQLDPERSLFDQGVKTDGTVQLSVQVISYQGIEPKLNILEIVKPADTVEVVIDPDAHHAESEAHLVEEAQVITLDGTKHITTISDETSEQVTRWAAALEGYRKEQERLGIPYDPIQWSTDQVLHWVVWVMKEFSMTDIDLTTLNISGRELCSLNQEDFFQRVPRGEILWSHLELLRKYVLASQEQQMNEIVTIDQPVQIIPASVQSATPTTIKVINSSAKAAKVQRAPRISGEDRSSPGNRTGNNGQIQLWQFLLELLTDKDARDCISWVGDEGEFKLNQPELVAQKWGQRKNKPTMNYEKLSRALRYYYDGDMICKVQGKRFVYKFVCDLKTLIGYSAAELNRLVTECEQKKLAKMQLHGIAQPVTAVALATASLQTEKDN
# Summary of the method: as §1
# ERG = target: T4, ERG (Homo sapiens, UniProt P11308 1-479)
# T4 sequence: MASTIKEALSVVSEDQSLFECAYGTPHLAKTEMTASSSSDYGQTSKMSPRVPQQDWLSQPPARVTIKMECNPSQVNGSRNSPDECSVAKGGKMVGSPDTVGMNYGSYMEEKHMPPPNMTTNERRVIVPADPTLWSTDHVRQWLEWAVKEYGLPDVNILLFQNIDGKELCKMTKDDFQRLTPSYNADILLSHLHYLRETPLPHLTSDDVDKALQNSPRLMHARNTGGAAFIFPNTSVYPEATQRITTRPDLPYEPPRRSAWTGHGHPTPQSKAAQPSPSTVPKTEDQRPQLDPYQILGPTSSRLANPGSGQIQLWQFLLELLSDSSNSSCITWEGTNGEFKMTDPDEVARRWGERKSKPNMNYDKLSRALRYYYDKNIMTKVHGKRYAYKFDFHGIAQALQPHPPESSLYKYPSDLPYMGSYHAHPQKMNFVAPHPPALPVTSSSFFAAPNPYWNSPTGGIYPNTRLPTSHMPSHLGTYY
# Summary of the method: as §1
# ELF1 = ELF1 (Homo sapiens, UniProt P32519 1-619)
# Summary of the method: as §1
# EHF = target: T5, EHF (Homo sapiens, UniProt Q9NZC4 1-300)
# T5 sequence: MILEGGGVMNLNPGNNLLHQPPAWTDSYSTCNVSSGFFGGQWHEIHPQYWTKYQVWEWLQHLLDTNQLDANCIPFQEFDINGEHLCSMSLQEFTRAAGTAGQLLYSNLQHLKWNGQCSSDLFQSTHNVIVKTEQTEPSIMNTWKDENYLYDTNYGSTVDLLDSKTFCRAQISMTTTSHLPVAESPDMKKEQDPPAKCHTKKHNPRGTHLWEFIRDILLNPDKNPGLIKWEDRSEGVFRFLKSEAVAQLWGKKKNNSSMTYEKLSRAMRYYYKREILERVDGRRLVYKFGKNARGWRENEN
# Summary of the method: as §1
# SPI1 = SPI1 (Homo sapiens, UniProt P17947 1-270)
# Summary of the method: as §1
# SPIB = SPIB (Homo sapiens, UniProt Q01892 1-262)
# Summary of the method: as §1
# ELK3 = target: T6, ELK3 (Homo sapiens, UniProt P41970 1-407)
# T6 sequence: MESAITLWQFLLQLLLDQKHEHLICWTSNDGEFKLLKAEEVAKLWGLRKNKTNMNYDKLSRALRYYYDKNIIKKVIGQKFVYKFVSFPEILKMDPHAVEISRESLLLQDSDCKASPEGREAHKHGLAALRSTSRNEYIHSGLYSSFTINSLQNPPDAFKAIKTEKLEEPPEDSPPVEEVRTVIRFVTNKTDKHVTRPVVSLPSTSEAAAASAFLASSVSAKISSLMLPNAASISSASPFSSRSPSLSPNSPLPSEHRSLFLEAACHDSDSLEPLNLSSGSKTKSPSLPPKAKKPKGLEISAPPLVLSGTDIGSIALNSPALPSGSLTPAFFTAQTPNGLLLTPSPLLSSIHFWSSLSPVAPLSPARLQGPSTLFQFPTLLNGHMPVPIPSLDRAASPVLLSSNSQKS
# Summary of the method: as §1
# SPIB, sequence (Q01892 whole entry): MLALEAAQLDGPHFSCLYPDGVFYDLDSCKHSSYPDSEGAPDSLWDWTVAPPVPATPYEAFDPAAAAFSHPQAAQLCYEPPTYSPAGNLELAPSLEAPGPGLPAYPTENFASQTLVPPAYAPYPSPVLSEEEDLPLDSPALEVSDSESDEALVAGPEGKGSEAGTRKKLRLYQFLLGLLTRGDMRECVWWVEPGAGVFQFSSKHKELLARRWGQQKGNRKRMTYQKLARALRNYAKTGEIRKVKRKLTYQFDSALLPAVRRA
# ELF1, sequence (P32519 whole entry): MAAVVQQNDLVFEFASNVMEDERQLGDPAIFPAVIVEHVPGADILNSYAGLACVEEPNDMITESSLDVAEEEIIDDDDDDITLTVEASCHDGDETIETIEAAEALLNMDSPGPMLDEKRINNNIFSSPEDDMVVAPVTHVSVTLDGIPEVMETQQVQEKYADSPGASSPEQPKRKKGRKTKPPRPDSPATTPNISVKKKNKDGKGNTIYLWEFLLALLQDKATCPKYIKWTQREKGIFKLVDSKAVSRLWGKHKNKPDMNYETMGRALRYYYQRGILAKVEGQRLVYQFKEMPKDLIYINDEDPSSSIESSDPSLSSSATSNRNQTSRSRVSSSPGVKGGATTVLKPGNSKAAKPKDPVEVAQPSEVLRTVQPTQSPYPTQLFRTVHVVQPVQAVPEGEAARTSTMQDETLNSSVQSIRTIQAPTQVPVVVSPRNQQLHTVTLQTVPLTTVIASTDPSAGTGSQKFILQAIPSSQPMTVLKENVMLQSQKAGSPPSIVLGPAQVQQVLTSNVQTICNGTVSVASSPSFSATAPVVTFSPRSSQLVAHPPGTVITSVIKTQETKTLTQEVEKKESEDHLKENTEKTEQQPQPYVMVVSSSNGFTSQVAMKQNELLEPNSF
Sequence,binding signal (FLI1),binding signal (ELK1),binding signal (GABPA),binding signal (ERG),binding signal (ELF1),binding signal (EHF),binding signal (SPI1),binding signal (SPIB),binding signal (ELK3)
ACTCGA,"1.35 fold enrichment (6-mer frequency, TF over GST control)","1.48 fold enrichment (6-mer frequency, TF over GST control)","1.44 fold enrichment (6-mer frequency, TF over GST control)","1.22 fold enrichment (6-mer frequency, TF over GST control)","1.49 fold enrichment (6-mer frequency, TF over GST control)","1.14 fold enrichment (6-mer frequency, TF over GST control)","1.26 fold enrichment (6-mer frequency, TF over GST control)","1.24 fold enrichment (6-mer frequency, TF over GST control)","1.27 fold enrichment (6-mer frequency, TF over GST control)"
GCCCCC,"1.06 fold enrichment (6-mer frequency, TF over GST control)","1.02 fold enrichment (6-mer frequency, TF over GST control)","1.15 fold enrichment (6-mer frequency, TF over GST control)","1.03 fold enrichment (6-mer frequency, TF over GST control)","1.15 fold enrichment (6-mer frequency, TF over GST control)","1.13 fold enrichment (6-mer frequency, TF over GST control)","1.12 fold enrichment (6-mer frequency, TF over GST control)",,"1.06 fold enrichment (6-mer frequency, TF over GST control)"
AAGCAA,"1.03 fold enrichment (6-mer frequency, TF over GST control)","1.08 fold enrichment (6-mer frequency, TF over GST control)","1.07 fold enrichment (6-mer frequency, TF over GST control)","1.02 fold enrichment (6-mer frequency, TF over GST control)","1.06 fold enrichment (6-mer frequency, TF over GST control)","1.02 fold enrichment (6-mer frequency, TF over GST control)",,"1.02 fold enrichment (6-mer frequency, TF over GST control)",
CATGAA,"1.08 fold enrichment (6-mer frequency, TF over GST control)","1.16 fold enrichment (6-mer frequency, TF over GST control)","1.03 fold enrichment (6-mer frequency, TF over GST control)","1.07 fold enrichment (6-mer frequency, TF over GST control)","1.06 fold enrichment (6-mer frequency, TF over GST control)","1.15 fold enrichment (6-mer frequency, TF over GST control)","1.04 fold enrichment (6-mer frequency, TF over GST control)",,"1.11 fold enrichment (6-mer frequency, TF over GST control)"
GATAGC,"1.11 fold enrichment (6-mer frequency, TF over GST control)","1.1 fold enrichment (6-mer frequency, TF over GST control)","1.13 fold enrichment (6-mer frequency, TF over GST control)","1.02 fold enrichment (6-mer frequency, TF over GST control)","1.02 fold enrichment (6-mer frequency, TF over GST control)","1.1 fold enrichment (6-mer frequency, TF over GST control)","1.05 fold enrichment (6-mer frequency, TF over GST control)",,"1.1 fold enrichment (6-mer frequency, TF over GST control)"
ACTCCA,"1.15 fold enrichment (6-mer frequency, TF over GST control)","1.24 fold enrichment (6-mer frequency, TF over GST control)","1.29 fold enrichment (6-mer frequency, TF over GST control)","1.26 fold enrichment (6-mer frequency, TF over GST control)","1.21 fold enrichment (6-mer frequency, TF over GST control)","1.17 fold enrichment (6-mer frequency, TF over GST control)","1.23 fold enrichment (6-mer frequency, TF over GST control)","1.16 fold enrichment (6-mer frequency, TF over GST control)","1.17 fold enrichment (6-mer frequency, TF over GST control)"
ATTTGT,"1.36 fold enrichment (6-mer frequency, TF over GST control)","1.36 fold enrichment (6-mer frequency, TF over GST control)","1.34 fold enrichment (6-mer frequency, TF over GST control)","1.28 fold enrichment (6-mer frequency, TF over GST control)","1.31 fold enrichment (6-mer frequency, TF over GST control)","1.3 fold enrichment (6-mer frequency, TF over GST control)","1.26 fold enrichment (6-mer frequency, TF over GST control)","1.27 fold enrichment (6-mer frequency, TF over GST control)","1.24 fold enrichment (6-mer frequency, TF over GST control)"
